Data taken from the supplement of paper PMC7156485.
± gives the standard deviation of the averaged measurements.

Columns and labels:
Conditions in all cases: concentration: 10 µM; 24 h
HCC1569 [1] = assay: cell number relative to DMSO (% of DMSO); higher = more cells (less growth inhibition / toxicity)
How it was run: (§1)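 H1.0 nuclear intensity or cell number is expressed as percent of the plate control, with the median of replicates taken. HCC1569 and TDF cells were treated with compounds at 10 µM for 24 h at 37 °C, in triplicate, then fixed and immunostained for H1.0 with DAPI as a nuclear stain. HCC1569 values were smoothed to correct for positional effects.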

TDF [2] = assay: as above
How it was run: as §1

TDF [3] = assay: H1.0 immunofluorescence intensity relative to DMSO (% of DMSO); higher = stronger H1.0 induction, active = 120 or more
How it was run: as §1

HCC1569 [4] = assay: H1.0 immunofluorescence intensity relative to DMSO (% of DMSO); higher = stronger H1.0 induction, active = 140 or more
How it was run: as §1
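For H1.0 immunofluorescence intensity relative to DMSO in this document: TDF is a line of transformed human dermal fibroblasts of mesenchymal origin.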
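For cell number relative to DMSO in this document: TDF denotes transformed human dermal fibroblasts of mesenchymal origin.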

Structure (SMILES) | cell number (HCC1569 [1]) | cell number (TDF [2]) | H1.0 immunofluorescence intensity (TDF [3]) | H1.0 immunofluorescence intensity (HCC1569 [4])
NC(=O)Nc1sc(-c2ccc(F)cc2)cc1C(N)=O | 75.6 | 60.6 | 96.3 (inactive) | 177 (active)
NCCCC(=O)O | 109 | 106 | 108 (inactive) | 96.5 (inactive)
CC(=O)OC1CC2CCC3C(CCC4(C)C3CC([N+]3(C)CCCCC3)C4OC(C)=O)C2(C)CC1N1CCCCC1 (stereo not given) [Vecuronium] | 103 | 95.7 | 99.2 (inactive) | 110 (inactive)
CC(C)NCC(O)c1ccc(O)c(O)c1 (racemic) [DL-Isoproterenol] | 107 | 108 | 93.8 (inactive) | 101 (inactive)
CN(C)CCCN1c2ccccc2Sc2ccccc21.Cl [Promazine hydrochloride] | 103 | 107 | 118 (inactive) | 110 (inactive)
CCN(Cc1ccncc1)C(=O)C(CO)c1ccccc1 (stereo not given) [Tropicamide] | 104 ± 5.5 | 105 ± 8.1 | 98.4 (inactive) | 100 (inactive)
Cn1c(NCCN(CCO)CCCc2ccc([N+](=O)[O-])cc2)cc(=O)n(C)c1=O [Nifekalant] | 101 | 99.4 | 96.3 (inactive) | 100 (inactive)
Cc1nccn1CC1CCc2c(c3ccccc3n2C)C1=O (stereo not given) [Ondansetron] | 103 | 104 | 95.4 (inactive) | 118 (inactive)
CC(=O)Oc1ccccc1C(=O)O [Acetylsalicylic acid] | 101 | 98.8 | 89.6 (inactive) | 88.3 (inactive)
O.c1cnc2c(c1)ccc1cccnc12 [1,10-Phenanthroline monohydrate] | 77.2 | 44.8 | 108 (inactive) | 93.9 (inactive)
COc1cc2ccc(=O)oc2cc1O [Scopoletin] | 101 | 113 | 101 (inactive) | 88.9 (inactive)
Cc1ccc(C(=O)Nc2ccc(S(=O)(=O)[O-])c3cc(S(=O)(=O)[O-])cc(S(=O)(=O)[O-])c23)cc1NC(=O)c1cccc(NC(=O)Nc2cccc(C(=O)Nc3cc(C(=O)Nc4ccc(S(=O)(=O)[O-])c5cc(S(=O)(=O)[O-])cc(S(=O)(=O)[O-])c45)ccc3C)c2)c1.[Na+].[Na+].[Na+].[Na+].[Na+].[Na+] [Suramin hexasodium] | 101 | 101 | 98.5 (inactive) | 102 (inactive)
O=C1N(c2ccccc2)c2ccccc2C1(Cc1ccncc1)Cc1ccncc1 [Linopirdine] | 108 | 112 | 93.9 (inactive) | 94.7 (inactive)
O=C1NC(=O)c2c1c1c3ccccc3[nH]c1c1[nH]c3cc(Br)ccc3c21 [Cdk4 Inhibitor] | 74.2 | 63.5 | 91.2 (inactive) | 208 (active)
O=C1CCC(N2C(=O)c3ccccc3C2=O)C(=O)N1 (stereo not given) [Thalidomide] | 101 | 102 | 97.1 (inactive) | 96.7 (inactive)
Cl.Nc1cc(Cl)c(NC2=NCCN2)c(Cl)c1 [p-Aminoclonidine hydrochloride] | 100 | 114 | 97.1 (inactive) | 88.3 (inactive)
CCCCCC(O)C=CC1C(O)CC(O)C1CCCCCCC(=O)O (stereo not given) [Prostaglandin F1a] | 106 | 101 | 91.9 (inactive) | 97.7 (inactive)
Cc1ccc([N+](=O)[O-])cc1S(=O)(=O)N(C)N=Cc1cnc2ccc(Br)cn12.Cl.O.O [PI 3-Ka Inhibitor VIII] | 45.7 | 4.97 | – | 125 (inactive)
O=C1NC(=O)C(c2cn(CCCn3ccnc3)c3ccccc23)=C1Nc1ccccc1 [PKCb Inhibitor] | 100 | 113 | 87.7 (inactive) | 104 (inactive)
CC(C(=O)O)c1cccc(C(=O)c2ccccc2)c1 (stereo not given) [Ketoprofen] | – | – | 88.8 (inactive) | 101 (inactive)
O=C1c2ccccc2-c2nc3nnnn3nc21 [PDK1/Akt/Flt Dual Pathway Inhibitor] | 41.8 | 3.4 | – | 56.9 (inactive)
COc1ccc(CCN(C)CCCC(C#N)(c2ccc(OC)c(OC)c2)C(C)C)cc1OC (stereo not given) [Verapamil] | – | – | 90.6 (inactive) | 98.6 (inactive)
COS(=O)(=O)[O-].C[n+]1c2ccccc2nc2ccccc21 [5-methylphenazin-5-ium methyl sulfate] | 28.1 | 4.9 | – | 688 (active)
